From PubChem BioAssay
Sampled rows, rich in hits. Any-hit rate of the full collection: about 3.9%.
ALR inh: inhibitors of human sulfhydryl oxidase ALR | P55789 | purified ALR, DTT oxidation, H2O2 HRP-luminol luminescence | inhibition, % (test concentration not listed) | actives 3.8% (n = 290,000) | AID 485317;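 active = mean replicate inhibition above about 79%, with every replicate also reaching it, limit read from the data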
CDK5 inh: blocks human CDK5/p35 kinase activity | Recombinant CDK5/p35, ADP-Glo luminescence, 60 min | actives 0.01% (n = 330,000) | inhibition, % at 10 µM | Q00535+Q15078;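 active = highest replicate inhibition of at least 50% and at least 75% of replicates reaching 50%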
Casp6 inh: inhibitors of human caspase-6 | P55212 | purified caspase-6, Z-VEID-R110 cleavage fluorescence | inhibition, % at 12.5 µM | actives 0.53% (n = 350,000) | AID 686996;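 active = mean inhibition across replicates at least about 35%, with every replicate also reaching that limit, limit read from the data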
NSD2 HMT inh: inhibitors of human histone methyltransferase NSD2; O96028; NSD2 peptide methylation, AlphaScreen, 120 min; inhibition, % at 12.5 µM; actives 0.54% (n = 310,000); AID 743445; in the data active = inhibition above about 50%
Mot1-301 SUMO: blocks SUMOylation pathway, rescuing yeast Mot1-301 growth; S. cerevisiae Mot1-301 growth rescue, ATP luminescence, 38.5C; percent above DMSO median, 100 means doubled; growth rescue, % at 18.8 µM; actives 1% (n = 320,000);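 active = every valid replicate shows activation above 250% relative to neutral control wells; inactive = the rest, any valid replicate at or below 250%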
N-glyco inh: N-linked glycosylation inhibition. D54 ERlucT glycosylation luciferase reporter, 24 h; percent of 100 nM tunicamycin response. reporter increase, % at 12.5 µM. actives 0.23% (n = 360,000);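 active = mean luciferase reporter signal, scaled so untreated is 0 and the glycosylation-blocking control 100, at or above a set limit in every replicate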;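 also: luciferase carries N-glycosylation sites so blocking glycosylation raises the light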
Alpha artifact: counter-screen for NSD2 inhibitors: AlphaScreen artifacts; shares compounds with NSD2 HMT inh; AlphaScreen artifact counterscreen, preloaded methylated H4 peptide; AC35, µM (doses to about 10 µM); actives 9.4% (n = 1,500); call rule not given here
Numbers stand for hits.

What do the screens show for `O=C(C[C@@H]1C[C@@H]2c3cc(NC(=O)Cc4ccncc4)ccc3O[C@@H]2[C@@H](CO)O1)NCCN1CCCCC1`?
Casp6 inh: inactive

What do the screens show for `Cc1c(-c2ccc(/C=N/NC(=O)C(=O)Nc3ccccc3F)o2)cccc1[N+](=O)[O-]`?
ALR inh: inactive; Casp6 inh: inactive; NSD2 HMT inh: 64; Mot1-301 SUMO: inactive; N-glyco inh: inactive; Alpha artifact: inactive

What do the screens show for `CCN(CC)CCNC(=O)CN1C(=O)COc2ccc(S(=O)(=O)N3CCOCC3)cc21`?
ALR inh: inactive; CDK5 inh: inactive; Casp6 inh: inactive; NSD2 HMT inh: 81; N-glyco inh: inactive; Alpha artifact: inactive

How did O=C(CN(C(=O)c1csnn1)c1cccc2ccccc12)NCc1ccc(F)cc1 do in these assays?
ALR inh: inactive; CDK5 inh: inactive; Casp6 inh: inactive; NSD2 HMT inh: inactive; Mot1-301 SUMO: inactive; N-glyco inh: inactive

Results for CN(C)c1cccc2c1C(=O)c1ccccc1C2=O ?
ALR inh: inactive; CDK5 inh: inactive; Casp6 inh: inactive; NSD2 HMT inh: 60.1; Mot1-301 SUMO: inactive; N-glyco inh: inactive; Alpha artifact: 2.2µM

Results for Cc1cc(=O)cc(C)n1-c1ccc(O)cc1 ?
ALR inh: inactive; CDK5 inh: inactive; Casp6 inh: inactive; NSD2 HMT inh: 71.4; Mot1-301 SUMO: inactive; N-glyco inh: inactive; Alpha artifact: inactive

Results for N#Cc1ccccc1OCC(=O)OCC(=O)N1CCN(C(=O)c2ccco2)CC1 ?
ALR inh: inactive; CDK5 inh: inactive; Casp6 inh: inactive; NSD2 HMT inh: 57; Mot1-301 SUMO: inactive; N-glyco inh: inactive; Alpha artifact: inactive

What do the screens show for `CC(C)NC(=O)N(C)C[C@@H]1OCCCC[C@H](C)Oc2ccc(NS(=O)(=O)c3cn(C)cn3)cc2C(=O)N([C@H](C)CO)C[C@@H]1C`?
Casp6 inh: inactive

Results for C[C@@H]1CN([C@@H](C)CO)C(=O)c2cc(NC(=O)CCC(F)(F)F)ccc2O[C@@H](C)CCCCO[C@H]1CN(C)C(=O)CCCN(C)C ?
Casp6 inh: inactive

Results for CC(=O)N1CCN(Cc2nc3cc(NC(=O)Cn4nc(C)c5ccccc5c4=O)ccc3n2C)CC1 ?
ALR inh: inactive; CDK5 inh: inactive; NSD2 HMT inh: 59.9; Mot1-301 SUMO: inactive; N-glyco inh: inactive; Alpha artifact: inactive

What do the screens show for `COC1=C(C)C(=O)C2=C(C1=O)C1C3CC4=C(C(=O)C(OC)=C(C)C4=O)C(CNC(=O)C(C)=O)N3C(C#N)C(C2)N1C` (configuration not stated)?
CDK5 inh: inactive; Casp6 inh: inactive; NSD2 HMT inh: 75; N-glyco inh: inactive; Alpha artifact: inactive

Results for CCCCCCNc1c([N+](=O)[O-])cc(C)cc1[N+](=O)[O-] ?
ALR inh: inactive; CDK5 inh: inactive; NSD2 HMT inh: 53; Mot1-301 SUMO: inactive; N-glyco inh: inactive; Alpha artifact: 9.9µM

What do the screens show for `CCc1ccccc1NC(=O)CSc1nnc([C@@H](N)Cc2ccccc2)o1`?
ALR inh: inactive; CDK5 inh: inactive; NSD2 HMT inh: inactive; Mot1-301 SUMO: inactive; N-glyco inh: inactive

What do the screens show for `CCCCOc1ncnc2c1[nH]c1ccc(OC)cc12`?
ALR inh: inactive; Mot1-301 SUMO: inactive

Results for CNC[C@@H]1Oc2ccc(NS(=O)(=O)c3ccc(Cl)cc3)cc2CC(=O)N([C@@H](C)CO)C[C@H]1C ?
Casp6 inh: inactive

How did Cc1cccc(C(=O)Nc2cccc(-c3cnc4ccccc4n3)c2)c1 do in these assays?
ALR inh: inactive; CDK5 inh: inactive; NSD2 HMT inh: 57; Mot1-301 SUMO: inactive; N-glyco inh: inactive; Alpha artifact: inactive

Results for C[C@@H](NC(=O)C[C@H]1C[C@H]2c3cc(NC(=O)C4CCC4)ccc3O[C@H]2[C@@H](CO)O1)c1ccccc1 ?
Casp6 inh: inactive

How did Cc1ccc(C)c(S(=O)(=O)N2CCCOC2CNC(=O)C(=O)NCc2cccnc2)c1 (configuration not stated) do in these assays?
ALR inh: inactive; CDK5 inh: inactive; Casp6 inh: inactive; NSD2 HMT inh: 58; Mot1-301 SUMO: inactive; N-glyco inh: inactive; Alpha artifact: inactive

What do the screens show for `COc1cn(-c2ccccc2)nc1C(=O)NCc1ccccc1`?
ALR inh: inactive; CDK5 inh: inactive; Casp6 inh: inactive; NSD2 HMT inh: 79.5; Mot1-301 SUMO: inactive; N-glyco inh: inactive; Alpha artifact: inactive

What do the screens show for `Cc1cc(Cl)c(OCCN2C(=O)NC(C)(C)C2=O)c(Br)c1`?
ALR inh: inactive; CDK5 inh: inactive; NSD2 HMT inh: 71; Mot1-301 SUMO: inactive; N-glyco inh: inactive; Alpha artifact: inactive

How did C[C@H]1CN([C@@H](C)CO)C(=O)c2cc(NC(=O)C3CC3)ccc2O[C@H]1CN(C)Cc1ccncc1 do in these assays?
Casp6 inh: inactive

How did C[C@H](NC(=O)C[C@@H]1CC[C@H](NC(=O)C2CCOCC2)[C@H](CO)O1)c1ccccc1 do in these assays?
Casp6 inh: inactive

What do the screens show for `OCCCn1c(-c2ccccc2)csc1=Nc1ccccc1`?
ALR inh: inactive; CDK5 inh: inactive; Casp6 inh: inactive; NSD2 HMT inh: inactive; Mot1-301 SUMO: inactive; N-glyco inh: inactive

How did CCCCn1c(NC(=O)c2ccc(Br)o2)c(S(=O)(=O)c2ccccc2)c2nc3ccccc3nc21 do in these assays?
ALR inh: inactive; CDK5 inh: inactive; NSD2 HMT inh: 104; Mot1-301 SUMO: inactive; N-glyco inh: inactive; Alpha artifact: inactive

Results for O=C(CSc1nnc2ccccn12)NNC(=O)c1ccc([N+](=O)[O-])cc1 ?
ALR inh: inactive; CDK5 inh: inactive; Casp6 inh: inactive; NSD2 HMT inh: 86; Mot1-301 SUMO: inactive; N-glyco inh: inactive; Alpha artifact: inactive

Results for CCOc1cc(C(=O)NCC(=O)N2CCC3(CC2)NCCc2[nH]cnc23)cc(OCC)c1OCC ?
ALR inh: inactive; CDK5 inh: inactive; Casp6 inh: inactive; NSD2 HMT inh: 56; Mot1-301 SUMO: inactive; N-glyco inh: inactive; Alpha artifact: inactive

What do the screens show for `CC(=O)C1=C(C)OC2(O)c3ccccc3C(=O)C12O` (configuration not stated)?
ALR inh: inactive; Casp6 inh: inactive; NSD2 HMT inh: 90; Mot1-301 SUMO: inactive; N-glyco inh: inactive; Alpha artifact: inactive

Results for Cn1c(=O)c2c(-c3ccccc3)n(Cc3cccnc3)cc2n(C)c1=O ?
ALR inh: inactive; CDK5 inh: inactive; NSD2 HMT inh: 53; Mot1-301 SUMO: 290; N-glyco inh: inactive; Alpha artifact: inactive

How did Cc1ccc(C#N)c(SCc2ccccc2F)n1 do in these assays?
ALR inh: inactive; Casp6 inh: inactive; NSD2 HMT inh: 60; Mot1-301 SUMO: inactive; N-glyco inh: inactive; Alpha artifact: inactive

How did Cc1ccc(S(=O)(=O)N2CCCC2)cc1S(=O)(=O)N1CCCC1 do in these assays?
ALR inh: inactive; NSD2 HMT inh: inactive; Mot1-301 SUMO: inactive; N-glyco inh: inactive
